An excerpt weighted towards active compounds, which were near 32% of everything screened.
PostGolgi ctrl: yeast control strain growth, post-Golgi counter-screen. efflux-deficient yeast background strain, growth absorbance A615, 16 h. inhibition, % at 10 µM. hit rate 5% among 98,000. AID 738
CYP2C19 inhib: human CYP2C19 inhibition | P33261 | CYP2C19 Supersomes, luciferin-H EGE luminescence, 30 min | inhibition, % at 5 µM | hit rate 21% among 96,000 | AID 778;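 active = CYP2C19 inhibition above a set limit at 5 µM in the primary screen, cut at about 50% in these data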;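 note: plate controls were negative control wells for no effect and 2.5 mM tranylcypromine positive control for full effect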
CYP2C9 act: activators of human CYP2C9; recombinant CYP2C9, luciferin-H conversion, luminescence; active compounds read high; factor 1 = untreated enzyme, 0 = blocked; hit rate 1.4% among 96,000; activation factor at 5 µM; P11712; AID 1024;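 active = activation factor of 2 or more for CYP2C9 at a 5 µM dose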;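 note: 0 = sulfaphenazole-blocked wells and 1 = vehicle-only wells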
Target sequence (P11712 whole entry, looked up): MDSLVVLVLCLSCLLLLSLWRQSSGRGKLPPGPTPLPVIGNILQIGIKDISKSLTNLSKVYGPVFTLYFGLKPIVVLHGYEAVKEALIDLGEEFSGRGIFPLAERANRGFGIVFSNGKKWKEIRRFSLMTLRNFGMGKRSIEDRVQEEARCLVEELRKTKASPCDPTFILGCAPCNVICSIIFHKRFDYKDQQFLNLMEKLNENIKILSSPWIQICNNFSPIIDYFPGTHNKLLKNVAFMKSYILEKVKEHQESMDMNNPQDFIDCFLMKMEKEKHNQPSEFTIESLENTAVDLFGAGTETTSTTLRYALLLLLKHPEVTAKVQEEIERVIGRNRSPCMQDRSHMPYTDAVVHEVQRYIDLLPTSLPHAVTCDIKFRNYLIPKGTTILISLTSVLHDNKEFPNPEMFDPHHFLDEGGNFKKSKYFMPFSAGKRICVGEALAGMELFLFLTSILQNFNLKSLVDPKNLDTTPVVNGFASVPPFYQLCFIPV
CYP2C19 act: increases human CYP2C19 enzyme activity. P33261. activation factor at 5 µM. recombinant CYP2C19, luciferin-H EGE luminescence; active compounds read high; 0 = fully inhibited enzyme, 1 = untreated enzyme. 96,000 tested, under 10 active;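 active = activation factor of at least 2 at 5 µM in the primary screen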;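 note: 0 = wells with 2.5 mM tranylcypromine and 1 = vehicle-only wells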
CYP2C9 inhib: human CYP2C9 inhibition. P11712. inhibition, % at 5 µM. hit rate 20% among 96,000. CYP2C9 Supersomes, luciferin-H conversion, luminescence;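 active = blocking of liver enzyme CYP2C9 beyond about 50% at 5 µM, limit read from the data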
PostGolgi yeast: growth inhibition of a yeast mutant, post-Golgi transport screen; inhibition, % at 10 µM; AID 739; post-Golgi transport phenotypic cell assay; hit rate 0.9% among 98,000;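 note: yeast cells grown in 1536-well plates; yeast grown about 18 h at 30C before absorbance read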
The depositor's hits bear a star; x = no result shown. Cut-off read from the data, not from the text of the source, unless noted: active = inhibition above about 30%; inactive = the rest.

SMILES | PostGolgi ctrl | CYP2C19 inhib | CYP2C9 act | CYP2C19 act | CYP2C9 inhib | PostGolgi yeast
CC(=N\O)/C(CN(C)C)=N/O | -2 | 4 | 0.9 | 1 | 6 | -5
CCSc1nnc(-c2cnn(-c3ccccc3)c2-n2cccc2)n1C | 6 | -3 | 1 | 1 | -2 | 2
CC(C)[C@@H]1CC[C@@H](C)c2c(-c3ccccc3)n[nH]c21 | 41* | 2 | 0.9 | 1 | 7 | 5
Cc1ccc(Nc2ccc(-n3ccnc3)nn2)cc1C | 9 | 100* | 0 | 0 | 99* | 8
COc1ccc(F)cc1S(=O)(=O)N1CCC(C(N)=O)CC1 | 3 | 11 | 2.4* | 0.9 | -143 | -9
COc1cc(NC(=O)COc2cccc(OC)c2)cc(OC)c1 | 1 | 88* | 1 | 0.1 | -4 | -1
CCOc1nc(NCc2ccco2)nc(Nc2ccc(OC)cc2)n1 | 27 | 32 | 0.6 | 0.7 | 35 | -4
Cc1nn(C)cc1C(C(=O)NC1CCCCC1)N(C(=O)Cc1cccs1)c1ccc(C(C)C)cc1 (stereo not given) | 4 | 40 | 0.6 | 0.6 | 41 | 7
O=c1cc(C23CC4CC(CC(C4)C2)C3)[nH][nH]1 | 14 | -21 | 0.4 | 1.2 | 56* | -5
CCN(CC)S(=O)(=O)c1ccc(NC(=O)Cn2c(=O)sc3ccccc32)cc1 | 19 | -7 | 0.3 | 1.1 | 70* | 9
c1ccc2c(c1)NC1(CCCCC1)n1c-2nc2ccccc21 | 1 | 20 | 0.6 | 0.8 | 36 | -1
Cc1cccc(N2CC(O)=C(c3nc4ccccc4n3C)C2=N)c1 | 13 | 10 | 1.1 | 0.9 | -6 | 2
O=C(NC12CC3CC(CC(C3)C1)C2)C12CC3CC(C1)CC(n1cnc(Cl)n1)(C3)C2 | 45* | 27 | 1 | 0.7 | -2 | -5
Cc1ccc(C(=O)N2CCN(c3ccc([N+](=O)[O-])c(NCc4ccco4)c3)CC2)cc1 | 28 | 46 | 0.3 | 0.5 | 74* | 0
Cc1nc(NC(=O)CSc2ccccc2N)sc1C | -5 | 48 | 0.2 | 0.5 | 76* | 2
COCCNC(=O)c1ccc(NS(C)(=O)=O)cc1 | 2 | 16 | 0.8 | 0.8 | 22 | -6
COc1cccc(-c2cc(C(F)(F)F)nc(N3CCCCC3)n2)c1 | 4 | -8 | 0.9 | 1.1 | 11 | 1
CC(C)CC(NC(=O)C1CCC(C)CC1)C(=O)Nc1cccnc1 (stereo not given) | 5 | 7 | 1.1 | 0.9 | -5 | 3
COCCCNC(=O)CC(NS(=O)(=O)c1ccc(Cl)cc1)c1ccco1 (stereo not given) | -4 | 61* | 0.5 | 0.4 | 52* | -8
O=C(Nc1ccc(Cl)cc1)OCCn1nnnc1C(c1ccccc1Cl)N1CCOCC1 (stereo not given) | 0 | 46 | 0.5 | 0.5 | 54* | 3
CC1(C)Cc2c(sc3nc4n(c(=N)c23)CCC4)CO1 | 1 | -19 | 1 | 1.2 | -4 | 3
CSc1ccc(S(=O)(=O)NCCSc2ccccn2)cc1 | 21 | x | x | x | x | 5
Cc1ccc(CC(=O)Nc2nc3ccccc3s2)cc1 | 24 | 14 | 0.7 | 0.9 | 34 | -3
CC(OC(=O)c1ccco1)C(=O)NC1CCCCC1 (stereo not given) | 1 | 17 | 1.1 | 0.8 | -9 | 2
CC1CN(c2oc(-c3ccco3)nc2S(=O)(=O)c2ccccc2)CC(C)O1 (stereo not given) | 13 | -10 | 1 | 1.1 | 0 | -3
SMILES | PostGolgi ctrl | CYP2C19 inhib | CYP2C9 act | CYP2C19 act | CYP2C9 inhib | PostGolgi yeast
N#Cc1nc(-c2ccccc2)oc1NCc1ccco1 | 5 | 13 | 0.3 | 0.9 | 74* | -17
CSc1ccc(S(=O)(=O)NCCSC(C)(C)C)cc1 | 8 | 86* | 1 | 0.1 | 5 | -8
Cc1ccc(/C=N/N2CCN(Cc3cccc4ccccc34)CC2)o1 | 7 | 12 | 1.3 | 0.9 | -33 | 2
C=CCn1c(O)c(N=NC(=O)c2ccc3c(c2)OCO3)c2ccccc21 | 8 | 2 | 1 | 1 | -4 | 8
Cc1ccc(C)c(OCCOCCN2CCOCC2)c1 | -1 | 29 | 1.2 | 0.7 | -15 | 2
O=C(CN(Cc1ccccc1)C(=O)CCC(=O)Nc1ccccn1)NCc1ccco1 | -8 | 59* | 0.7 | 0.4 | 28 | -4
CCN1CCCC1CNC(=O)C1CCN(Cc2nc(-c3cccc(Br)c3)oc2C)CC1 (stereo not given) | 5 | -20 | 1.1 | 1.2 | -11 | 0
COc1ccc(Cl)cc1N1C(=O)C2CCCN2C1c1ccc(F)c(F)c1 (stereo not given) | 18 | 45 | 1.5 | 0.5 | -47 | 7
CSc1ccc(C2C(C#N)=C(N)Oc3c2ccc(=O)c2c(C)oc(C)c32)cc1 (stereo not given) | 16 | 17 | 0.4 | 0.8 | 59* | -3
CC(C(=O)Oc1ccc2c(c1)OCO2)N1C(=O)c2ccccc2C1=O (stereo not given) | -8 | 62* | 0.6 | 0.4 | 42 | -2
COc1cc2c(C(=O)NC3CCCCCC3)cn(C)c(=O)c2cc1OC | 6 | 4 | 0.9 | 1 | 14 | 5
CCOc1ccc(C2NC(=O)NC(C)=C2C(=O)OC)cc1C (stereo not given) | 4 | 43 | 0.7 | 0.6 | 29 | -10
CCOC(=O)CNc1c(-c2ccc(O)cc2)nc2ccc(Cl)cn12 | 7 | 23 | 0.9 | 0.8 | 7 | 1
COc1ccc(F)cc1S(=O)(=O)N1CCCC(C)C1 (stereo not given) | 5 | 67* | 1.8 | 0.3 | -79 | -5
COc1ccc(C(=O)NC(=S)NC(C)C)cc1Br | 24 | 60* | 0.8 | 0.4 | 18 | -23
Cc1ccc(NC(=S)NCc2cccnc2)cc1 | 5 | 70* | 0.9 | 0.3 | 14 | 0
CC(=O)Cc1ccccc1OC(=O)c1ccco1 | 0 | 5 | 1 | 1 | -1 | 3
CCSc1nnc(-c2ccc(OC)cc2)o1 | 10 | 16 | 0.9 | 0.8 | 14 | -2
COc1ccc(N2CCN(C(=O)CNC(=O)Cn3c(C)cc4ccccc4c3=O)CC2)cc1 | 1 | -7 | 1.5 | 1.1 | -46 | 0
CC(C)N(Cc1nc(-c2ccccc2)no1)C(=O)C1CCCCC1 | 19 | 85* | 0.2 | 0.2 | 81* | -10
C(=N\c1nc2ccccc2n1Cc1ccccc1)/c1cccs1 | 2 | 7 | 0.6 | 0.9 | 36 | 5
C/C=C/c1ccc(Oc2nnnn2-c2ccc(C(N)=O)cc2)c(OC)c1 | 2 | 35 | 0.6 | 0.7 | 40 | 0
CS(=O)(=O)NCCSc1nnnn1-c1ccccc1 | 4 | 52* | 1.2 | 0.5 | -17 | 10
C=CCNC(=O)C1CC(=O)N(c2ccc(OCC(=O)Nc3ccc(C)cc3)cc2)C1 (stereo not given) | 7 | -9 | 0.8 | 1.1 | 21 | -4
CCOc1cccc(OCCOCCn2cnc3ccccc3c2=O)c1 | 3 | 94* | 0.1 | 0.1 | 86* | 22
